Results from PubChem BioAssay (Tox21).
A number with no mark means an inactive call. Records with an inconclusive call do not appear. A call without a number means that no potency is given here. The source made the active and inactive calls. Unless noted, calls follow the shape of the dose curve; as a rule, active = well fitted curve in the direction sought with a large enough effect in the repeat runs; inconclusive = weak or mixed curves; inactive = no such curve, though single readings can be large; an effect the other way counts as inactive or inconclusive.

Legend:
[1] = A CellTox Green Cytotoxicity Assay to monitor cytotoxicity in HEK293 cells - 32 hour (AID 1224881); also: nearly all actives have a fitted effect of over 40% in size
Method in brief: (§1)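 Dead-cell fluorescence measured kinetically: asymmetric cyanine dye, HEK293, 600 cells/well, 5 h settle, 23 nL cpd/DMSO, 37 C, reads 0–40 h every 8 h.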

[2] = A CellTox Green Cytotoxicity Assay to monitor cytotoxicity in HepG2 cells - 0 hour (AID 1224882); also: nearly all actives have a fitted effect of over 35% in size
Method in brief: (§2)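 First, HepG2 cells (600/well) mixed with reagent were plated; second, after 5 h at 37 C they received compounds via pintool; third, fluorescence was measured at 0 h through 40 h at 8 h intervals.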

[3] = A CellTox Green Cytotoxicity Assay to monitor cytotoxicity in HepG2 cells - 32 hour (AID 1224883); also: nearly all actives have a fitted effect of over 50% in size
Method in brief: as §2

[4] = A CellTox Green Cytotoxicity Assay to monitor cytotoxicity in HEK293 cells - 8 hour (AID 1224884); also: nearly all actives have a fitted effect of over 35% in size
Method in brief: as §1

[5] = qHTS RealTime-Glo MT Cell Viability Assay in HepG2 cells - 16 hour (AID 1224885); also: nearly all actives have a fitted effect of over 50% in size
Method in brief: (§3)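 Tox21 10K library screened in qHTS format on HepG2 cells carrying RealTime-Glo reagents. Compounds were added after a 5 h preincubation, and the luminescent signal from continuous culture was measured repeatedly during 40 h treatment.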

[6] = qHTS RealTime-Glo MT Cell Viability Assay in HEK293 cells - 8 hour (AID 1224887); also: top concentration of the series differs between compounds; nearly all actives have a fitted effect of over 50% in size
Method in brief: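 600 HEK293 cells per well, dispensed already mixed with RealTime-Glo MT reagents. Compound dosing came 5 h later. The same wells were read for luminescence at 0, 8, 16, 24, 32 and 40 h of exposure at 37 C.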

[7] = qHTS RealTime-Glo MT Cell Viability Assay in HepG2 cells - 0 hour (AID 1224889); also: nearly all actives have a fitted effect of over 50% in size
Method in brief: as §3

[8] = A CellTox Green Cytotoxicity Assay to monitor cytotoxicity in HepG2 cells - 8 hour (AID 1224890); also: nearly all actives have a fitted effect of over 45% in size
Method in brief: as §2

[9] = qHTS assay to identify small molecule antagonists of the estrogen receptor alpha (ER-alpha) signaling pathway using the BG1 cell line in the presence of 0.1 nM 17-beta-estradiol - cell viability counter screen (AID 1259241); also: nearly all actives have a fitted effect of over 40% in size
Method in brief: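 Following 5 days in phenol red-free medium with charcoal-stripped serum, VM7Luc4E2 cells received test compounds alongside 0.1 nM 17beta-estradiol (final) at 37C for 22 hr. Live cells were then quantified via protease-substrate fluorescence.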

[10] = qHTS assay to identify small molecule agonists of the sonic hedgehog signaling (Shh) pathway - cell viability counter screen (AID 1259366); also: nearly all actives have a fitted effect of over 50% in size
Method in brief: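 Compounds in DMSO were pin-transferred onto 3T3 Gli1-Luc cells that had settled 4hr; plates then stood 24hr at 37C and 5% CO2. One hour before the end, CellTiter-Fluor was added and fluorescence recorded.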

[11] = qHTS assay to identify small molecule agonists of the sonic hedgehog signaling (Shh) pathway (AID 1259368; calls by dose curve;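 also: NIH/3T3-derived 3T3Gli1-Luc cells carrying a stable Gli1-driven firefly luciferase reporter; series mostly up to about 92 µM; nearly all actives have a fitted effect of over 15% in size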)
Method in brief: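 Quantitative high-throughput format using a Gli1-driven firefly luciferase reporter line derived from NIH/3T3 cells. After a 24 hr compound treatment at 37 C and 5% CO2, luminescence reported Gli1 response element activity.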

[12] = qHTS RealTime-Glo MT Cell Viability Assay in HEK293 cells - 24 hour (AID 1224886)
Method in brief: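 Luminescence generated by NanoLuc from substrate produced by living HEK293 cells served as the viability signal. Each value reflects the reading at its stated time point during continuous 40 h compound exposure at 37 C.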

[13] = A CellTox Green Cytotoxicity Assay to monitor cytotoxicity in HEK293 cells - 16 hour (AID 1224888); also: nearly all actives have a fitted effect of over 35% in size
Method in brief: as §1

[14] = qHTS assay to identify small molecule antagonists of the androgen receptor (AR) signaling pathway using the MDA cell line in the presence of 0.5 nM R1881 - cell viability counter screen (AID 1259242); also: nearly all actives have a fitted effect of over 45% in size
Method in brief: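 qHTS format. MDA-kb2 (MMTV-luc, AR/GR responsive) + cpd + 0.5 nM R1881 final, 16 hr 37C/0% CO2 → CellTiter-Fluor 30 min → fluorescence intensity.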

[15] = qHTS assay to identify small molecule HDAC inhibitors - cell viability counter screen (AID 1259365)
Method in brief: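 HCT-116 wild-type, overnight attachment; 2hr drug exposure, 37C; CellTiter-Glo luminescent ATP readout after 30min RT.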

[16] = qHTS assay to identify small molecule antagonists of the sonic hedgehog signaling (Shh) pathway - cell viability counter screen (AID 1259367); also: nearly all actives have a fitted effect of over 55% in size
Method in brief: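 Fluorescence read-out (CellTiter-Fluor, 1 hr at 37C) taken after 23 hr compound treatment of 3T3 Gli1-Luc cells stimulated with conditioned medium. Cells were seeded at 2,000 per well and pre-incubated 4 hr.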

[17] = qHTS assay to identify small molecule phospholipidosis (PLD) inducers (AID 1259344; active = well fitted curve in the direction sought with a large enough effect; an effect the other way counts as inactive or inconclusive)
Method in brief: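 Read-out is LipidTOX Red fluorescence (ex 595/em 615) imaged in HepG2 cells after 24 h compound exposure at 37 C, with Hoechst nuclear counterstain (ex 352/em 461) allowing per-cell normalisation.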

[18] = qHTS assay to identify small molecule HDAC inhibitors (AID 1259364);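 also: wild-type HCT-116 cells with endogenous class I/II HDAC activity; top concentration of the series differs between compounds; nearly all actives have a fitted effect of over 45% in size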
Method in brief: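 Quantitative high-throughput format: overnight-seeded HCT-116 cells got compounds for 2 hr at 37C; HDAC-Glo I/II reagent added, 30 min RT, luminescence measured.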

[19] = molecular target: Androgen receptor (Homo sapiens) (UniProt P10275); experiment: qHTS assay to identify small molecule antagonists of the androgen receptor (AR) signaling pathway using the MDA cell line in the presence of 0.5 nM R1881 (AID 1259243)
Androgen receptor (Homo sapiens), sequence (P10275 whole entry, looked up): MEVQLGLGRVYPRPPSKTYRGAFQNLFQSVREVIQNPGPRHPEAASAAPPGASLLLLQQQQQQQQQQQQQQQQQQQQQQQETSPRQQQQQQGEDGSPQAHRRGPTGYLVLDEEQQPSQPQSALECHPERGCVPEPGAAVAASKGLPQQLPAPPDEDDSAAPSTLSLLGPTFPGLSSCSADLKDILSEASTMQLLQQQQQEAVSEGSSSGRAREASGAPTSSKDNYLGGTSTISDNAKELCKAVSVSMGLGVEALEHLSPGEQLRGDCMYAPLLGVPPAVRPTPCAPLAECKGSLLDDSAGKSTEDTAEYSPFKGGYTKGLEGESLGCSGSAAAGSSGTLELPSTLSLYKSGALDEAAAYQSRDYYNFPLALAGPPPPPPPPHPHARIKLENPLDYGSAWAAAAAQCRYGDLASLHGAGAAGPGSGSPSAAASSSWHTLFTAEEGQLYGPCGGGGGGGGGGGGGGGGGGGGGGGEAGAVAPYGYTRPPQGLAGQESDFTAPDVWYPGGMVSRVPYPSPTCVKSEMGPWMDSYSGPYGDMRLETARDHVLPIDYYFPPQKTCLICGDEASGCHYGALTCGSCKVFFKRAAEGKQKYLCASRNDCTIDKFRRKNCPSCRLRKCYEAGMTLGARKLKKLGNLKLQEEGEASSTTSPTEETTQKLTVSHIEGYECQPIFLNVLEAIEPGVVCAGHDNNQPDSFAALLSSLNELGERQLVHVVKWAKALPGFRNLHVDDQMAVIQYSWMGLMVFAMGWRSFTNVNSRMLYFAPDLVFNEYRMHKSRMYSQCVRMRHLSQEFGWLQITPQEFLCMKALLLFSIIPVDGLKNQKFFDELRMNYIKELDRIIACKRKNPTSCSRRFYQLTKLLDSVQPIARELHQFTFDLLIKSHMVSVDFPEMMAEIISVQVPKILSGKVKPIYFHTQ
Method in brief: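 Antagonist mode quantitative HTS in MDA-kb2 MMTV-luciferase cells, agonist R1881 at 0.5 nM final, 16 hr exposure at 37C and 0% CO2, luminescent detection.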

[20] = molecular target: Estrogen receptor (Homo sapiens) (UniProt P03372); experiment: qHTS assay to identify small molecule antagonists of the estrogen receptor alpha (ER-alpha) signaling pathway using the BG1 cell line in the presence of 0.1 nM 17-beta-estradiol (AID 1259244); also: nearly all actives have a fitted effect of over 50% in size
Estrogen receptor (Homo sapiens), sequence (P03372 whole entry, looked up): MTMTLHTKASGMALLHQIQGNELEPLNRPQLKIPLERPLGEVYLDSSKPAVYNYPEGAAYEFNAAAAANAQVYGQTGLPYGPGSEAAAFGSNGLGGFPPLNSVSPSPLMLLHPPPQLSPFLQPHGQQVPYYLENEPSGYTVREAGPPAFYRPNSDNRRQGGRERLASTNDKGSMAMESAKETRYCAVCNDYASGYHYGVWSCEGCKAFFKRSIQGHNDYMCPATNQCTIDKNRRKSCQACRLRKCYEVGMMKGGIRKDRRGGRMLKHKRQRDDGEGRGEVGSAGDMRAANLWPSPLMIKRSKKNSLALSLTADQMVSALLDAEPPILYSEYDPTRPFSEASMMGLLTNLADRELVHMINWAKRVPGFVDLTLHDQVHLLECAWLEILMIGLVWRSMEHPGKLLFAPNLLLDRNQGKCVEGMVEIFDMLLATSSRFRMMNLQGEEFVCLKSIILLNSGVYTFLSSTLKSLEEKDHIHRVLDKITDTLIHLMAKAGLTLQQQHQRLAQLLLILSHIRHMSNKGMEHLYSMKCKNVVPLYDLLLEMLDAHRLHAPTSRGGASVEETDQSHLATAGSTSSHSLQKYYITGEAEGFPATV
Method in brief: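 Reporter is a stably transfected luciferase under four estrogen responsive elements in VM7Luc4E2 cells expressing native full-length ER-alpha; inhibition of 0.1 nM (final) 17beta-estradiol-driven signal over 22 h is read by luminescence.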

SMILES	Potency [1]	outcome [2]	Potency [3]	Potency [4]	Potency [5]	Potency [6]	Potency [7]	Potency [8]	outcome [9]	Potency [10]	outcome [11]	Potency [12]	Potency [13]	outcome [14]	outcome [15]	Potency [16]	outcome [17]	Potency [18]	Potency [19]	Potency [20]
CCCCCCBr	inactive	inactive	inactive	inactive	inactive	inactive	inactive	inactive	inactive	inactive	inactive									
CCOc1nc(C(Cl)(Cl)Cl)ns1	inactive	inactive	inactive	inactive		inactive	inactive	inactive	inactive		inactive	inactive	inactive	inactive	inactive	inactive				
O=C(CCCN1CCC(n2c(=O)[nH]c3ccccc32)CC1)c1ccc(F)cc1	inactive	inactive	inactive	inactive	inactive		inactive	inactive	inactive	inactive	inactive		inactive	inactive		inactive	inactive	inactive		
CN/C(=N\[N+](=O)[O-])NCC1CCOC1 (stereo unspecified)	inactive	inactive	inactive	inactive	inactive	inactive	inactive	inactive	inactive	inactive	inactive			inactive	inactive	inactive		inactive		
O=CNC(N1CCN(C(NC=O)C(Cl)(Cl)Cl)CC1)C(Cl)(Cl)Cl (stereo unspecified)	inactive	inactive	inactive	inactive		inactive	inactive	inactive	inactive		inactive	inactive	inactive	inactive	inactive	inactive			30.6 µM (active)	inactive
